Sampled rows, rich in hits. Any-hit rate of the full collection: about 2.4%.
A3A deaminase: blocks human APOBEC3A ssDNA deamination. P31941. recombinant A3A, FAM/TAMRA ssDNA deamination fluorescence. inhibition, % at 20 µM. 330,000 compounds, 0.41% hits;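 active means at least 40% inhibition at 20 µM here, with at most 30% in a related deaminase screen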;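 further: plate controls were A3A with DMSO for no effect and wells lacking A3A enzyme for full effect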
A3G deaminase: APOBEC3G (human) deaminase inhibition; AID 493012; Q9HC16; 330,000 compounds, 0.28% hits; inhibition, % at 20 µM; recombinant A3G, ssDNA deamination FAM/TAMRA fluorescence;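 active means inhibition of at least 40% at 20 µM, with no more than 30% in the related APOBEC3A deaminase screen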;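 further: plate controls were DMSO wells with A3G for no effect and wells lacking A3G enzyme for full effect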
ADAM10 inh: inhibits human ADAM10; O14672; recombinant ADAM10, EDANS/DABCYL FRET peptide cleavage, 3 h; inhibition, % at 7 µM; 370,000 compounds, 0.62% hits;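 active means inhibition above a per-campaign cutoff equal to the mean of compounds falling between control-based bounds plus 3 SD, cut at about 20% in these data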;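 further: 0% = DMSO wells while the 100% control is not disclosed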
ADAM17 inh: inhibitors of human ADAM17; 370,000 compounds, 0.83% hits; AID 720648; P78536; recombinant ADAM17, EDANS/DABCYL FRET peptide cleavage; inhibition, % at 6.95 µM;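 active means inhibition above the mean of compounds lying between control limits plus 3 SD, set per campaign, cut at about 8.5% in these data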;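 further: 0% = DMSO-only wells as the low control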
CendR NRP1 mod: NRP-1/CendR interaction modulation; FAM-RPARPAR peptide binding to NRP-1, fluorescence polarization; inhibition, % at 25 µM; 360,000 compounds, 0.85% hits;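 active means inhibition or corrected inhibition above about 18%, plus a signal ratio from 0.5 to 1.5, limit read from the data, passing the limit was not always enough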
Target sequence (O14786 whole entry, looked up): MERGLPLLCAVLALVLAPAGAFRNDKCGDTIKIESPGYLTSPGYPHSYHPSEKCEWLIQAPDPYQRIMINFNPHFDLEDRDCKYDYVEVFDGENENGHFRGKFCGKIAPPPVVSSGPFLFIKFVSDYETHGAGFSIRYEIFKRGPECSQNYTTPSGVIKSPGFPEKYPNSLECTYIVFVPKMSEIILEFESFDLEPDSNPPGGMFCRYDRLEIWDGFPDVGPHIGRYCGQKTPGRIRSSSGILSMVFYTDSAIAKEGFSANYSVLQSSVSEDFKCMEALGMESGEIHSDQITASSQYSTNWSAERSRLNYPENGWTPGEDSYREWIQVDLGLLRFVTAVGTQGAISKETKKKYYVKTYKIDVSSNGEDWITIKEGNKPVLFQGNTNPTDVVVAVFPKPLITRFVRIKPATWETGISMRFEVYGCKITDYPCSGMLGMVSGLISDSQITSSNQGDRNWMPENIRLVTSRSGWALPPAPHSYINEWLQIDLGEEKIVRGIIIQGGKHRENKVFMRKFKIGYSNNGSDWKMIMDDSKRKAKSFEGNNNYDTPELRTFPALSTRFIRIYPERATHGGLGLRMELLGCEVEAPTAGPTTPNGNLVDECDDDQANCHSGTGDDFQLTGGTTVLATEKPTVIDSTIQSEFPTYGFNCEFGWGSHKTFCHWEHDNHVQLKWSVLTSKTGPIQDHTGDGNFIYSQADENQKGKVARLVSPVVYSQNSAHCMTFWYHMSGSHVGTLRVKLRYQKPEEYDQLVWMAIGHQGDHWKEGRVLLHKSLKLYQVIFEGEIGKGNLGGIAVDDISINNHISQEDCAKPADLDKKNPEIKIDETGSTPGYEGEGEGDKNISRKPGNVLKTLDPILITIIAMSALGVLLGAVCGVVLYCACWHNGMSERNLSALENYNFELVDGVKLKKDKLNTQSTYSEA
ADAM10 confirm: human ADAM10 inhibition, confirmation; shares compounds with ADAM10 inh; ADAM10 QFRET peptide cleavage, EDANS fluorescence; inhibition, % at 6.95 µM; 2,100 compounds, 1% hits; AID 743208;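 active means inhibition above about 20% chosen separately for each screening run, limit read from the data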;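 further: 0% = DMSO wells and 100% = marimastat wells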
ADAM17 ctr: inhibits human ADAM17 in ADAM10 exosite counter-screen | shares compounds with ADAM10 inh | ADAM17 QFRET peptide cleavage, EDANS fluorescence | inhibition, % at 6.95 µM | 2,100 compounds, 0.5% hits;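 active means mean triplicate inhibition above the solvent-only control wells' mean plus 3 SD, cut at about 12% in these data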;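 further: 0% = DMSO wells and 100% = marimastat wells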
ADAM10 ctr: inhibits human ADAM10 in ADAM17 exosite counter-screen; shares compounds with ADAM17 inh; recombinant ADAM10, EDANS/DABCYL FRET peptide cleavage, 3 h; inhibition, % at 6.95 µM; 2,900 compounds, 47% hits; AID 743256;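 active means mean inhibition over the triplicate runs exceeds the activity threshold set in the earlier primary screen, cut at about 20% in these data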;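 further: 0% = DMSO wells and 100% = marimastat wells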
ADAM17 confirm: confirmation of inhibitors of human ADAM17; shares compounds with ADAM17 inh; recombinant ADAM17, EDANS/DABCYL QFRET peptide cleavage; inhibition, % at 6.95 µM; 2,900 compounds, 65% hits; AID 743257;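 active means mean inhibition across replicates above the hit cutoff set in the primary screen, cut at about 8.5% in these data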;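 further: 0% = DMSO wells and 100% = marimastat wells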
Starred values were filed as active, the others as inactive; . = no result given.

SMILES | A3A deaminase | A3G deaminase | ADAM10 inh | ADAM17 inh | CendR NRP1 mod | ADAM10 confirm | ADAM17 ctr | ADAM10 ctr | ADAM17 confirm
CN(C(=O)c1cccc(NC(=O)Cc2ccc(NC(=O)C3CCN(S(=O)(=O)c4cccc([N+](=O)[O-])c4)CC3)cc2)c1)C1CCC1 | . | . | 20* | 12* | -5 | 0 | 0 | 24* | 8.9*
O=C(CSc1ccc(Br)c2cccc(Cl)c12)Nc1ccc(S(=O)(=O)Nc2nccs2)cc1 | 1 | -4 | 32* | 16* | -6 | 11 | 5 | 23* | 14*
CC/C=C\[C@H](O)[C@H](O)C1=C(C)C(=O)[C@]2(O1)C(=O)N[C@@](OC)(C(=O)c1ccccc1)[C@@H]2O | . | . | -7 | -6 | . | . | . | . | .
O=C(/C=C/c1ccc(Cl)cc1Cl)NCCSc1ccccc1 | -3 | -9 | 25* | 11* | 6 | 6 | 2 | 23* | 17*
Cc1cc(Nc2ccc(Cl)cc2)n(-c2cccc(Cl)c2)n1 | 0 | -3 | 24* | 9.8* | -2 | 7 | 2 | 16 | 11*
O=C(Nc1ccc(Nc2ccccc2)cc1)c1c(Cl)cccc1Cl | -3 | -3 | 12 | 3 | 2 | . | . | . | .
Clc1ccc(-n2c(Cc3cccs3)nnc2SC/C=C/c2ccccc2)cc1 | . | . | -1 | 1 | . | . | . | . | .
COc1ccc(C(=O)C2(C(=O)NCCO)CC(c3ccccn3)=NO2)cc1 (centres undefined) | . | . | -1 | -2 | . | . | . | . | .
C[C@H](CO)N1C[C@H](C)[C@@H](CN(C)C(=O)Nc2cccc(F)c2)OCc2cn(nn2)CCCC1=O | . | . | -12 | -3 | . | . | . | . | .
CC(C)C[C@H](NC(=O)c1[nH]cnc1C(=O)N[C@H](C)c1ccccc1)C(=O)OCc1ccccc1 | -2 | -7 | 27* | 13* | -4 | 6 | 3 | 46* | 21*
C[C@H](NC(=O)c1nc[nH]c1C(=O)NCC(=O)OCc1ccccc1)C(=O)OC(C)(C)C | 3 | 10 | 7 | 2 | 23 | . | . | . | .
O=C(Nc1ccc(Nc2ccccc2)cc1)c1c(F)c(F)c(F)c(F)c1F | -2 | -1 | 20* | 14* | -18 | 5 | 1 | 30* | 14*
COC(=O)c1ccc(NC2=C(Cl)C(=O)OC2OC(=O)c2ccccc2)cc1 (centres undefined) | 0 | 5 | -1 | -1 | 7 | . | . | . | .
Cc1ccccc1C(=O)N[C@@H](CC(C)C)C(=O)N1CCC[C@H]1C(=O)NCc1ccccc1 | . | . | -3 | -4 | . | . | . | . | .
CCOC(=O)CCCNC(=O)OC1CC2CC1[C@H]1CCCCN1[C@H]2C (some centres undefined) | . | . | -14 | -11 | . | . | . | . | .
COc1ccc(OC)c(-c2nnc3n2N=C(c2ccc(OC)c(OC4CCCC4)c2)CS3)c1 | -4 | -4 | 31* | 17* | -6 | 5 | 1 | 8 | 8
COc1ccc(CCN2C(=O)c3[nH]nc(-c4ccccc4O)c3C2c2cccc(Cl)c2)cc1 (centres undefined) | 0 | -5 | 36* | 14* | -7 | 11 | 5 | 41* | 17*
CCOc1ccc(C(=O)CCC(=O)Nc2ccc(C)c(S(=O)(=O)N3CCCCC3)c2)cc1 | -2 | -7 | 28* | 9.1* | 7 | 6 | 3 | 27* | 13*
COc1ccc(CNC(=O)C2CCCN(c3nc4ccccc4o3)C2)cc1 (centres undefined) | . | . | -14 | -3 | . | . | . | . | .
Cc1cccc(-n2ncc3c(NCc4cccs4)ncnc32)c1 | -2 | -1 | 23* | 12* | -2 | 3 | 0 | 12 | 9.6*
CCn1c2c(c3cc(OCC(C)C)ccc31)CCCC2=O | -1 | -5 | -27 | -10 | 4 | . | . | . | .
CCOC(=O)[C@]12CCCC=C1N(Cc1ccc(OC)cc1)C(=O)[C@@H]2CC(=O)NCC12CC3CC(CC(C3)C1)C2 | . | . | 2 | 2 | . | . | . | . | .
CC(C)C[C@H]1COc2cc(N3CCOCC3)ccc2S(=O)(=O)N1 | . | . | 5 | 2 | . | . | . | . | .
CCOC(=O)C1=CCN(S(=O)(=O)c2ccc(C)cc2)C1c1cccc2ccccc12 (centres undefined) | . | . | 5 | 7 | 0 | . | . | . | .
CC(=O)Nc1ccc(SC[C@H](Cc2ccccc2)N2CC[C@@H](C(C)(C)C)CCC2=O)cc1 | 1 | -3 | 36* | 12* | 28* | 5 | 1 | 22* | 15*
SMILES | A3A deaminase | A3G deaminase | ADAM10 inh | ADAM17 inh | CendR NRP1 mod | ADAM10 confirm | ADAM17 ctr | ADAM10 ctr | ADAM17 confirm
Cc1ccc(C)c(OCCC(=O)OCC(=O)Nc2cc(S(=O)(=O)N3CCCCC3)ccc2C)c1 | -2 | -6 | 25* | 11* | 9 | 6 | 2 | 45* | 21*
CC1(c2nnc(Cc3ccccc3)o2)CC(c2ccc(Cl)cc2)=NO1 (centres undefined) | -2 | -11 | -5 | -3 | 22 | . | . | . | .
Cc1ccc(-c2csc(N3CCC(NS(=O)(=O)c4ccc5c(c4)OCCO5)CC3)n2)cc1 | -1 | -2 | 24* | 13* | -6 | 10 | 3 | 20* | 15*
COc1ccc(CN2CCC(CNC(=O)Nc3ccc(C)c(F)c3)CC2)cc1 | . | . | 3 | 1 | . | . | . | . | .
COc1cccc(NC(=O)C(Sc2nnc(-c3ccncc3)n2-c2ccc(Cl)cc2)c2ccccc2)c1 (centres undefined) | -3 | -11 | 38* | 14* | -4 | 9 | 3 | 30* | 16*
CCc1cccc2c(C(=O)CN3C(=O)NC4(CCc5ccccc54)C3=O)c[nH]c12 (centres undefined) | 14 | -5 | 6 | 2 | 5 | . | . | . | .
O=C1/C(=C\c2ccc(O)c(O)c2)SC(=S)N1Cc1ccccc1 | -6 | -10 | 23* | 8.9* | -176 | 9 | 4 | 36* | 21*
CCC1CO/C(=C(\C(Cl)=C(Cl)Cl)[N+](=O)[O-])N1 (centres undefined) | 0 | -4 | 33* | 13* | 6 | 16 | 5 | 30* | 17*
CC(=O)C1(C(=O)Nc2cc(C)cc(C)c2)CC(c2ccccn2)=NO1 (centres undefined) | . | . | -20 | -5 | . | . | . | . | .
CCC(=O)Nc1c2c(nn1-c1ccc(OC)cc1)CS(=O)C2 (centres undefined) | -2 | -11 | -14 | -3 | -3 | . | . | . | .
CC(O)(c1ccc(F)c(F)c1)c1nc(-c2ccc3ccccc3c2)cs1 (centres undefined) | . | . | 44* | 22* | 3 | 7 | 3 | 17 | 9.4*
COc1ccc(OC)c(-c2nnc3n2N=C(c2ccc(OC)c(OC)c2)CS3)c1 | 2 | -8 | 8 | 4 | -6 | . | . | . | .
COc1ccc(Cl)cc1Cn1c(C)c(C(=O)NCc2ccc(F)cc2)sc1=O | . | . | 27* | 11* | 9 | 2 | 1 | 12 | 5

Compound activity: PubChem, several laboratories
